Shown is part of a subset that was picked to be rich in hits.
FECH inh: human FECH heme synthesis enzyme inhibition; P22830; hit rate 3.3% among 20,000; AID 1671448; calls only at 10 µM (by protocol); purified FECH, Ni-mesoporphyrin absorbance 550 nm;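 active means enzyme reaction rate more than 3 SD below the solvent-only control wells on the same plate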;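 further: lower slope than DMSO wells means FECH inhibition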
Target sequence (P22830 whole entry, looked up): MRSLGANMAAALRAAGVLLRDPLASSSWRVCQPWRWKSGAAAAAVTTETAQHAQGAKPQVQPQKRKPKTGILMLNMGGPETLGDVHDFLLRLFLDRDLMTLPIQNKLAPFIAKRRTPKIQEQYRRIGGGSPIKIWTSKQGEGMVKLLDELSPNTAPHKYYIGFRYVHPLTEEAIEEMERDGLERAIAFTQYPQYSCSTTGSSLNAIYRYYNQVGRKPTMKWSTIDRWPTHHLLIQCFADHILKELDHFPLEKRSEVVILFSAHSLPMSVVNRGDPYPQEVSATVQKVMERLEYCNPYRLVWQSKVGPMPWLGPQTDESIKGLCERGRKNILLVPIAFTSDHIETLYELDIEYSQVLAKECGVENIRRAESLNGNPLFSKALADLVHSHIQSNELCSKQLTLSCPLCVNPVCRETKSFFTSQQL
Active calls of the source: *; i = inactive; + = active, no number.

SMILES	FECH inh
Cc1nc2nc(N(Cc3cccc(F)c3)S(=O)(=O)c3ccccc3)nn2c(C)c1Cl	i
CC(C)(C)c1ncc2c(n1)CN(C(=O)CCc1cc(Cl)no1)C2	i
COc1ccc(C(=O)Nc2ccc(C)c(OCc3cc(=O)n4cccc(C)c4n3)c2)cc1	i
COC(=O)c1c(NC(=O)c2ccc(Br)cc2)sc2c1CCN(C(C)C)C2	i
CCc1c(C)nc2ncnn2c1Sc1ccccc1NC(=O)c1ccc(OC)cc1	i
O=C(c1ccc(-c2ccsc2)nc1)N1CCCN(C2CCCCC2)CC1	i
COc1cccc(C2c3nc[nH]c3CCN2Cc2ccnc3ccccc23)c1 (configuration not stated)	i
CCc1nc(N2CC[C@@H](N3CCC(O)CC3)[C@H](O)C2)ncc1C	i
CCC(=O)Nc1cc2c(cc1OC)C(c1cc(C)ccc1C)CC(=O)N2 (configuration not stated)	i
CCN(CC)CCCNC(=O)C1CCN(c2ccc(-c3cccc(C)c3)nn2)CC1	+
CCC(=O)Nc1nc2n(n1)C(c1ccccc1Cl)C=C(c1ccc(Cl)cc1)N2 (configuration not stated)	i
Cc1nc2nc(Cc3cccc(F)c3)[nH]n2c(=O)c1C	i
COc1ccc(CNc2nc3nc(CNc4cccc(Cl)c4)cc(=O)n3[nH]2)cc1	i
Cc1cccc(Cn2c(CNS(=O)(=O)c3ccccc3)nc3cccnc32)c1	+
CC(C)NC(=O)c1nc[nH]c1C(=O)N1CCCCC1	i
Cc1cc(C)n2nc(CN(C(=O)C3CCCCC3)c3cccc(Cl)c3)nc2n1	i
CCc1ccccc1NCc1cc(=O)n2[nH]c(NCc3ccccc3Cl)nc2n1	+
COCC(c1ccccn1)N(C)CC(=O)Nc1ccc(C)c(C)c1 (configuration not stated)	i
Cn1c(=O)c(C(=O)Nc2ccccn2)nc2ccccc21	+
O=C(NCCc1nc2cccnc2n1C1CCCCC1)Nc1ccccc1	i
COc1ccc(N2C(=O)CCS2(=O)=O)cc1S(=O)(=O)NCCc1ccccc1F	i
Cc1ccc(NC(=O)CSc2cc(Oc3cc(C)cc(C)c3)ncn2)cc1	+
Fc1ccc(CCC2CCCN(CCCn3cnnn3)C2)c(F)c1 (configuration not stated)	+
Cc1occc1C(=O)Nc1ccc(C(=O)N(Cc2ccncc2)C2CC2)cc1	i
O=c1cc(CN2CCCC2)nc2nc(NCc3ccc(F)cc3)[nH]n12	i
SMILES	FECH inh
O=C(NCCc1csc(-c2cccnc2)n1)C1CNCCO1 (configuration not stated)	i
Cc1ccc(NC(=O)CN2C(=O)CN(C)C(=O)c3ccccc32)cc1C	i
CC(=O)Nc1c2n(c3ccc(F)cc13)CC(C)(C(=O)NC1CCCC1)N(C1CCCC(C)C1C)C2=O (configuration not stated)	i
CNC(=O)C1CCC(Cn2c(=O)c3sccc3n(CC(=O)Nc3ccc4c(c3)OCO4)c2=O)CC1 (configuration not stated)	i
O=C(NCCN1CCCCC1)C1CCN(c2ccc(-c3ccc(F)cc3)nn2)CC1	i
CCOc1ccc(CC(=O)Nc2cc(N3CCCS3(=O)=O)ccc2C)cc1	i
Cc1cc2nc(CSc3nnc4c(n3)[nH]c3ccccc34)cc(=O)n2o1	+
CCOc1c(Nc2cc(Cl)ccc2C)c(=O)c1=O	i
CCc1ccc2c(c1)-c1ccccc1S(=O)(=O)N2CC(=O)NCCSC1CCCCC1	i
COc1ccccc1-c1nc(Cn2c(=O)c3cnc(-c4cccnc4)nc3n(C)c2=O)c(C)o1	i
CCCc1c(C)nc2ncnn2c1Sc1ccccc1NC(=O)c1ccc(F)cc1	i
O=C(CN1C(=O)CCc2cc(S(=O)(=O)N3CCCC3)ccc21)NCc1cccs1	i
CCc1[nH]c2c(CNc3cc(N4CCOCC4)ncn3)cc(C)cc2c1C	i
CCC(CC)n1nc(C)cc1NC(=O)CCc1ccccc1	i
O=C(CN1CCCN(Cc2ccccc2)S1(=O)=O)NCCCc1ccccc1	i
Cc1[nH]c2c(F)cccc2c1CC(=O)NCCSc1nnnn1C	i
CC(Cc1cnccn1)NC(=O)c1cccc(-c2cccc(F)c2)c1 (configuration not stated)	i
CCOC(=O)CCc1c(C)nc2nc(CNc3ccc(Cl)cc3)[nH]n2c1=O	+
CCN(CC)S(=O)(=O)N1CCC(C(=O)Nc2cccc(CCc3nc4ccccc4n3C)c2)CC1	+
CC(=O)N1CCC(N(C)Cc2cc(C(C)(C)C)n[nH]2)CC1	i
Cc1ccc(-n2ncc3c(-n4nc(C)cc4NC(=O)CCC4CCCCC4)ncnc32)c(C)c1	i
CC(C)CN1CCC(NCC(C)Oc2cccnc2)CC1 (configuration not stated)	i
CCC(CO)N(Cc1ccsc1)C(=O)c1cccc(C(C)=O)c1 (configuration not stated)	i
CCN(CC)S(=O)(=O)N1CCC(C(=O)Nc2ccc3nc(CCc4ccccc4)[nH]c3c2)CC1	+
CCn1nc(C(=O)O)c2c1CCN(C(=O)C(c1cccnc1)N1CCCC1)C2 (configuration not stated)	i
SMILES	FECH inh
CCCc1cc(=O)n2[nH]c(CNc3ccc(F)cc3)nc2n1	+
COc1ccccc1CNC(=O)c1nc[nH]c1C(=O)N1CCC(C)CC1	i
COc1ccc(OC)c(Nc2nc(NCc3ccccc3Cl)nc3c2cnn3-c2ccccc2)c1	+
COc1ccccc1CN(Cc1cccnc1)Cc1nccn1C	i
CC(C)(C)CNC(=O)c1[nH]cnc1C(=O)NCCc1c[nH]c2ccccc12	i
CCC(NC(=O)CN1CCC(C)=N1)c1ccc(F)cc1 (configuration not stated)	i
O=C(CCSc1nnc(-c2ccncc2)o1)Nc1cnc2n1CCCC2	i
CN1C(=O)C2(CCN(C(=O)COCC3CCCCO3)CC2)c2ccccc21 (configuration not stated)	+
CCn1c(C2CCN(C(=O)c3ccc(-n4cccn4)cc3)CC2)n[nH]c1=O	i
Cc1nc(SCc2nc(-c3ccc(Cl)cc3)oc2C)[nH]c(=O)c1Cc1ccccc1	i
Cc1cccc(S(=O)(=O)N2CCN(c3nc(C)cc(N(C)C)n3)CC2)c1	i
O=C(c1ccc2oc(=O)n(Cc3ccccc3)c2c1)N1CCN(Cc2ccccc2)CC1	+
Cc1ccc(Cl)cc1-c1n[nH]c(C2CC2)n1	i
Cc1ccc(C(C(=O)NCc2ccc(-c3noc(C)n3)cc2)N(C)C)cc1 (configuration not stated)	i
Cc1ccc(C(C)NC(=O)CN2CCC(O)(Cn3ccnc3)CC2)cc1 (configuration not stated)	i
Cc1ccc(-c2cc(C(=O)Nc3ccc(S(N)(=O)=O)cc3)no2)cc1	i
Cc1ccc(-n2c(CN3CCN(S(=O)(=O)c4ccc(C)cc4C)CC3)nc3cccnc32)cc1	i
O=C(NCCS(=O)(=O)N1CCCC1)c1cccc(-n2cccn2)c1	i
Cc1ccc(Nc2cc(C)nc(N3CCN(S(=O)(=O)c4ccccc4)CC3)n2)cc1	i
Cc1cc(N2CCCC2)nc(Nc2ccc(NC(=O)C(C)(C)C)cc2)n1	i

From PubChem BioAssay
